About 79,000 compounds went through this panel and 15% of them were active in at least one assay; those are over-represented in the sample as a whole. Rule as the data show it: active = growth inhibition above about 70%; inactive = the rest.
Experiments:
[1] = NCI Yeast Anticancer Drug Screen. Data for the rad50 strain (AID 155);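 also: 0% = growth of vehicle-only cultures of the same strain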; details: S. cerevisiae rad50 strain growth inhibition; at 50.0 µM; stronger effect = higher value
Outline: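 Relative growth inhibition (compound vs vehicle) was measured in yeast with a defined repair-gene alteration.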

[2] = NCI Yeast Anticancer Drug Screen. Data for the mec2-1 strain (AID 157); details: S. cerevisiae mec2-1 strain, at 50.0 µM, stronger effect = higher value
Outline: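 Cells of the genetically defined mec2-1 yeast strain are incubated with test compound. Inhibition of growth is calculated against vehicle-treated controls.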

[3] = NCI Yeast Anticancer Drug Screen. Data for the sgs1 mgt1 strain (AID 161);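 also: 0% = growth of cultures given vehicle only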; details: S. cerevisiae sgs1 mgt1 strain, at 50.0 µM, stronger effect = higher value
Outline: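 Mutant yeast exposed to compound; growth scored against vehicle-only wells.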

[4] = NCI Yeast Anticancer Drug Screen. Data for the cln2 rad14 strain (AID 165);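 also: 0% = growth equal to vehicle treated cultures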; details: S. cerevisiae cln2 rad14 strain, at 50.0 µM, stronger effect = higher value
Outline: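 The screen exposed genetically defined yeast (cln2 rad14) to test compounds and scored growth inhibition relative to vehicle-treated controls.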

[5] = NCI Yeast Anticancer Drug Screen. Data for the bub3 strain (AID 167); details: S. cerevisiae bub3 mutant strain, at 50.0 µM, stronger effect = higher value
Outline: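 Screening used yeast with an engineered genetic alteration affecting cell cycle control. Compound-exposed cultures were compared with vehicle cultures, and reduced growth was taken as inhibition.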

[6] = NCI Yeast Anticancer Drug Screen. Data for the mlh1 rad18 strain (AID 175); details: S. cerevisiae mlh1 rad18 strain growth inhibition; at 50.0 µM; stronger effect = higher value
Outline: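 Compound-treated yeast growth, normalised to vehicle controls. Strain bears defined DNA repair mutations.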

Measured: growth inhibition

NC(=O)c1nc2ccccc2nc1Nc1ccc(Cl)cc1Cl
inactive: [1] 29% | [2] 10.2% | [3] 7.55% | [4] -0.9% | [5] 13% | [6] 23.2%

CC(=O)OC1CC2CC3C(C)CCC3(C2(C)C)C1(C)O (stereo not given)
inactive: [1] -12.9% | [2] -0.25% | [3] -0.7% | [4] 0.7% | [5] 11.4% | [6] -11.5%

CCCCCC(=O)Nc1ccccc1
inactive: [1] 4.95% | [2] -6.3% | [3] 1.7% | [4] -29.4% | [5] -10.9% | [6] -3.25%

CC[C@H]1CN(C)[C@H]2Cc3c([nH]c4ccccc34)C(=O)C[C@H]1C2C(=O)OC (stereo not given in full)
inactive: [1] -0.35% | [2] -0.95% | [3] 6.95% | [4] 12.6% | [5] -1.65% | [6] -35.9%

Cc1ccc(N=Cc2cccs2)c(Br)c1
inactive: [1] -5.7% | [2] -20.1% | [3] -0.2% | [4] 6.4% | [5] -0.95% | [6] 5.95%

COC(=O)Cc1cccnc1
inactive: [1] -3.3% | [2] -6.85% | [3] -11.3% | [4] -0.55% | [5] 0.05% | [6] 12.7%

NCC(=O)NCCC(=O)O
inactive: [1] 3.15% | [2] -6.7% | [3] 1.75% | [4] 4.6% | [5] -24.6% | [6] -4.6%

CCCCc1c2c(nc3c1CCCC3=O)C(=O)CCC2
inactive: [1] -11.3% | [2] -1.95% | [3] -14.7% | [4] 2% | [5] -2.45% | [6] -9.15%

CCCCCC(=O)N1CCOCC1
inactive: [1] 11.2% | [2] 10.8% | [3] 5.6% | [4] -6.35% | [5] -21.4% | [6] 9%

CCCCCCCCCCCCCCCCCC(=O)N1C(=O)c2ccccc2C1=O
inactive: [1] 22.6% | [2] 2.35% | [3] 6.75% | [4] -8.85% | [5] -2.65% | [6] 29.9%

[O-][n+]1onc2c1/C(=N/O)CCC2
inactive: [1] -17.2% | [2] 4.6% | [3] -14.3% | [4] -2.3% | [5] -4.1% | [6] 11.7%

CCCCCCCCCCCCCCOc1ccc(S(=O)(=O)/N=C(\N)NC(N)=NCCCCCCCCCC)cc1
inactive: [1] 30.2% | [2] -9.6% | [3] 10.2% | [4] -21.1% | [5] -2.2% | [6] 2.15%

COc1ccc(C2c3cc4c(cc3OC(O)(CO)C2C(=O)O)OCO4)c(OC)c1OC (stereo not given) (tested in a mixture with another compound)
inactive: [1] 0.2% | [2] -4% | [3] 6% | [4] -15.5% | [5] -18.3% | [6] 9.65%

CC(=O)CC(O)(C(F)(F)Cl)C(F)(Cl)Cl (stereo not given)
inactive: [1] -35.5% | [2] -47.7% | [3] -42.8% | [4] 0.2% | [5] -30.1% | [6] -35.8%

O=C(O)CNc1ccc(C(=O)O)cc1
inactive: [1] -20.9% | [2] -10.1% | [3] -11.3% | [4] 41.1% | [5] -51.7% | [6] -11.7%

COc1ccc(NC(=O)NCc2ccc(C)cc2)cc1
inactive: [1] 4.45% | [2] 33.8% | [3] 33.8% | [4] -5.5% | [5] 7.85% | [6] 26.9%

COc1ccc2c(c1)CC1=C2CCC2(C)C(=O)CC=C12 (stereo not given)
inactive: [1] 11.7% | [2] -8.35% | [3] -7.65% | [4] 11.8% | [5] 4.5% | [6] 4.85%

N#C/C=C\c1ccc(F)cc1
inactive: [1] 27.1% | [2] 9.7% | [3] 17.1% | [4] 3.35% | [5] 10.8% | [6] 12.2%

CC(C)COC(=O)c1ccc(C(C)C)cc1
inactive: [1] 9.35% | [2] 8.8% | [3] 4.6% | [4] -9.8% | [5] 5.1% | [6] 4.45%

N#Cc1ccc(/C=C\c2ccc(C#N)cc2)cc1
inactive: [1] -8.2% | [2] 5.05% | [3] 4.45% | [4] 6.05% | [5] 1.2% | [6] -11.1%

COC(=O)Nn1c(C)c(C(=O)Nc2ccc(OC)cc2)c(C(=O)OC)c1C
inactive: [1] 32.6% | [2] -16% | [3] 14.3% | [4] 2.8% | [5] 10.2% | [6] 21.6%

CCN(CC)CC(O)Cn1cnc2c(=S)nc[nH]c21 (stereo not given)
inactive: [1] 8.7% | [2] -4.05% | [3] -3.45% | [4] 4.9% | [5] 1.45% | [6] -4.45%

NC(=O)Cn1c(=O)[nH]c(=O)c2[nH]cnc21
inactive: [1] -16.9% | [2] -2.1% | [3] -10.3% | [4] 5.4% | [5] -0.4% | [6] 6.85%

CC(O)CN1CCN(CCN(CC(C)O)CC(C)O)CC1 (stereo not given)
inactive: [1] -16.1% | [2] -24.2% | [3] -3.7% | [4] -2% | [5] -9.4% | [6] -19.6%

CCCCCCCSC#N
inactive: [1] -7.6% | [2] 20.9% | [3] -1.9% | [4] -22.4% | [5] 9.75% | [6] 29.6%

CC1OC(OC2C(O)C(OCCc3ccc(O)c(O)c3)OC(CO)C2OC(=O)/C=C/c2ccc(O)c(O)c2)C(O)C(O)C1O (stereo not given)
inactive: [1] 4.75% | [2] -9.8% | [3] -3% | [4] 8.25% | [5] -2.7% | [6] 20.8%

c1ccc2c(c1)OCCOCCOc1ccccc1OCCO2
inactive: [1] -3.6% | [2] 0.4% | [3] 0.95% | [4] 17.8% | [5] -6.5% | [6] -3.65%

O=C(COc1ccc(Cl)cc1)Nc1ccc(I)cc1
inactive: [1] 0.05% | [2] -4.85% | [3] 0.6% | [4] -5.15% | [5] -1.45% | [6] 6.45%

Cc1cc(=O)[nH]c(NNC(C#N)c2ccc([N+](=O)[O-])cc2)n1 (stereo not given)
inactive: [1] -18.5% | [2] 0.35% | [3] -36.1% | [4] -8.8% | [5] -30.6% | [6] -50.9%

COC(=O)c1cccc(=O)o1
inactive: [1] 2.55% | [2] 0.1% | [3] -18.4% | [4] -79% | [5] -1.2% | [6] 2.15%

CC1=CCCC(C)(C)C1/C=C/C(C)=N/NC(=O)Nc1ccccc1 (stereo not given)
inactive: [1] 32.2% | [2] -6.2% | [3] 0.25% | [4] -8.85% | [5] 8.85% | [6] 16.4%

COC1CCC2(C)C3CCC4C(=CCC5C(C)(C)C(OC(C)=O)CCC45C)CC3(C)CCC2C1(C)C (stereo not given)
inactive: [1] 13.1% | [2] -19.4% | [3] -8.35% | [4] -20.8% | [5] 0.1% | [6] 0.2%

CCOC(=O)c1ccc(NC(=O)Nc2ccc(OC)c([N+](=O)[O-])c2)cc1
inactive: [1] -5.9% | [2] -3.6% | [3] 12.5% | [4] -15.7% | [5] 17.8% | [6] -5.2%

O=S1(=O)CS(=O)(=O)OCCCCO1
inactive: [1] 10.2% | [2] -5.75% | [3] 4.9% | [4] 13.3% | [5] -9.05% | [6] 7.85%

c1ccc(CN2C3C4N(Cc5ccccc5)C2C2N(Cc5ccccc5)C(C(N2Cc2ccccc2)N4Cc2ccccc2)N3Cc2ccccc2)cc1
inactive: [1] 10.1% | [2] 2.35% | [3] 21.9% | [4] 3.2% | [5] 11.8% | [6] -3.6%

CCOc1ccc(NC(=S)N/C=C(/C#N)C(N)=O)cc1
inactive: [1] -13.6% | [2] -26.4% | [3] -15.3% | [4] -14.2% | [5] -16.9% | [6] -3.5%

O=C(Oc1c(Cl)cc(Cl)cc1Cl)c1ccc([N+](=O)[O-])cc1
inactive: [1] 9.2% | [2] 10.8% | [3] 5.45% | [4] -8.65% | [5] -9.45% | [6] -1.15%

CC(=O)OCc1cc(=O)n2c([nH]c3ccccc32)c1C#N
inactive: [1] 11.1% | [2] 10.6% | [3] -24.6% | [4] -15.5% | [5] -26.3% | [6] -2.6%

O=c1cc(-c2ccc(Cl)cc2)oc2cc(OCCCOc3ccc4c(=O)cc(-c5ccc(Cl)cc5)oc4c3)ccc12
inactive: [1] 40.9% | [2] 37.5% | [3] 12.8% | [4] -33.1% | [5] 19.9% | [6] 25.1%

CCOC(=O)c1ccc(/C(C)=N/NC(N)=S)cc1
inactive: [1] 7.35% | [2] 3.8% | [3] 21% | [4] 15.4% | [5] 5.35% | [6] -9.5%
